# RAD54 branch: inhibitors of human RAD54 branch migration, primary screen, biochemical, fluorescence, single point | DNA repair and recombination protein RAD54-like (Homo sapiens), Q92698 | RAD54 Holliday junction branch migration, FAM/BHQ fluorescence | inhibition, % at 10.4 µM | actives 0.14% (n = 360,000);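 active means mean normalized replicate activity at least 40 and at least half of replicates scoring 40 or more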;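 further: inhibitors cause a drop in the FAM fluorescence signal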
# Target sequence (Q92698 whole entry, looked up): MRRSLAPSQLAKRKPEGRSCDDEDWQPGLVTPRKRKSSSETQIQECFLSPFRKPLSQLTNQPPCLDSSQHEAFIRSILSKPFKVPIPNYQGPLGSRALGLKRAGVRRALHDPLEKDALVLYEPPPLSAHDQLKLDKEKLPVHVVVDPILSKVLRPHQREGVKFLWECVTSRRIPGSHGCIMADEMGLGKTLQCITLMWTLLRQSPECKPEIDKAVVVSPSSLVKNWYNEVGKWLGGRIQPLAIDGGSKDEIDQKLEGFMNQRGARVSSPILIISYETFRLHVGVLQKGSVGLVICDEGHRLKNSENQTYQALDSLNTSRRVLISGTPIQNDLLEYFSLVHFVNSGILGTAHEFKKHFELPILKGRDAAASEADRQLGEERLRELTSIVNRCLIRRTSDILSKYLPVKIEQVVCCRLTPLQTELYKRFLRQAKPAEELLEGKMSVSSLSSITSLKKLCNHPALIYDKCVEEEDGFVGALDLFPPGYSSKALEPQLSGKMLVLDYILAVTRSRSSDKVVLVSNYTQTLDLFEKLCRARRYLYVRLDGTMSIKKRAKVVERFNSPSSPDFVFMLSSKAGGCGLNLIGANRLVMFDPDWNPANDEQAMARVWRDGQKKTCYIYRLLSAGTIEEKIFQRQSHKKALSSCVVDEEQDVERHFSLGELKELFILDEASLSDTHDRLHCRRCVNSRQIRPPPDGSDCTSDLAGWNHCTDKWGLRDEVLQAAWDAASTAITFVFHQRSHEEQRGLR
# MIN6 prolif: inducers of MIN6 beta-cell proliferation, primary screen, ATP luminescence, uHTS; MIN6 cells proliferation, ATPlite luminescence, 48 h; cells starved in 0.2% serum; 100% = growth in 10% serum; proliferation, % at 10 µM; actives 0.29% (n = 330,000);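 active means compounds whose signal lies at least 3.5 SD above the mean of all wells on their plate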
# FID counter: compounds displacing fluorescent DNA intercalator, primary screen, artefact control for HCV NS3 helicase inhibitor project, biochemical, FID fluorescence; actives 0.17% (n = 290,000); inhibition, % at 7.9 µM; DNA fluorescent intercalator displacement; in the data active means inhibition above about 37%;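 further: higher means more ethidium bromide displaced from hairpin DNA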
# PREPL inhibitor: PREPL enzyme inhibitors, primary screen, biochemical, fluorescence polarization. Prolyl endopeptidase-like (Homo sapiens), Q4J6C6. actives 0.68% (n = 320,000). recombinant PREPL, fluorescence polarization activity-based probe. inhibition, % at 5.96 µM; in the data active means inhibition above about 43%
# RAD52 anneal inh: RAD52 DNA annealing inhibitors, primary screen, biochemical, FRET, single point, set 2; DNA repair protein RAD52 homolog (Homo sapiens), P43351; recombinant RAD52 DNA annealing, FRET fluorescence; inhibition, % at 18.7 µM; actives 0.46% (n = 360,000); AID 651710, 2012;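 active means every replicate showing at least 50% inhibition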
# UBC13 inh: UBC13 polyubiquitin chain formation inhibitors, primary screen, biochemical, TR-FRET, uHTS. actives 0.47% (n = 330,000). inhibition, % at 20 µM; in the data active means inhibition above about 45%, passing the limit was not always enough
# Casp3 UBC13 ctr: CASP3 inhibitor validation, counterassay for project on UBE2N polyubiquitination blockers, biochemical, one dose; shares compounds with UBC13 inh; Recombinant caspase-3, Caspase-Glo 3/7 luminescence, 60 min; inhibition, % at 20 µM; actives 4% (n = 1,400);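 active means mean inhibition across replicates above about 26%, limit read from the data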
# UBC13 confirm: UBC13 polyubiquitination inhibitors, single-point retest, confirmation, biochemical, TR-FRET, single concentration. shares compounds with UBC13 inh. inhibition, % at 10 µM. actives 68% (n = 1,400). AID 488859, 2010; in the data active means inhibition above about 45%
# Hits are given with their value; n = inactive; x = no result shown. Only some compounds are listed: those with a hit (about 1.3% of all), similar ones and a draw of the others.
SMILES,RAD54 branch,MIN6 prolif,FID counter,PREPL inhibitor,RAD52 anneal inh,UBC13 inh,Casp3 UBC13 ctr,UBC13 confirm
Cc1ccc(S(=O)(=O)N(C)C[C@H]2Oc3ccc(NC(=O)CCCCCC(=O)Nc4ccccc4N)cc3C(=O)N([C@H](C)CO)C[C@@H]2C)cc1,x,x,x,x,n,x,x,x
CCNC(=O)/C(C#N)=C/c1c(N2CCN(c3ccccc3)CC2)nc2c(C)cccn2c1=O,n,n,n,n,n,n,x,x
C#CCOCCOCCOCCNc1nc(N2CCN(C(=O)[C@H]([C@@H](C)CC)n3cc([C@@H](N)Cc4ccc(O)cc4)nn3)CC2)nc(N2CCN(C(=O)[C@H]([C@@H](C)CC)n3cc([C@@H](N)Cc4ccc(O)cc4)nn3)CC2)n1,n,n,n,n,n,54,n,n
C#CCOCCOCCOCCNc1nc(N2CCN(C(=O)CCCCCCCCCCNC(=O)[C@H](CCCCN)n3cc(CCCC(=O)O)nn3)CC2)nc(N2CCN(C(=O)CCCCCCCCCCNC(=O)[C@H](CCCCN)n3cc(CCCC(=O)O)nn3)CC2)n1,n,n,x,n,x,45,n,n
CN(C)C(=O)CN1C(=O)C2CC=C(Cl)CC2C1=O (stereo not given),n,n,n,n,n,n,x,x
COc1ccc2c(c1OC)C(=O)OC2C1c2c(cc3c(c2OC)OCO3)CCN1C (stereo not given),n,n,n,n,n,n,x,x
COc1cc2[nH]c(=S)nc(Nc3ccc(NC(C)=O)cc3)c2cc1OC,x,n,n,n,n,46,n,48
COc1ccc(NC(=O)Nc2ccc3c(c2)C(=O)N([C@H](C)CO)C[C@H](C)[C@H](CN(C)Cc2ccc(C(F)(F)F)cc2)OCCCC[C@@H](C)O3)cc1,n,x,x,x,n,x,x,x
COc1ccc(NC(=S)NNC(=O)c2nnn(-c3ccccc3)c2C)cc1,x,n,n,n,n,59,n,82
COc1ccc(Cl)cc1NC(=O)CN1CCC(n2nnc3cc(C)ccc32)CC1,x,n,n,n,x,46,n,51
C#CCOCCOCCOCCNc1nc(N2CCN(C(=O)CCCCCCCCCCNC(=O)[C@@H](CCSC)n3cc(CCO)nn3)CC2)nc(N2CCN(C(=O)CCCCCCCCCCNC(=O)[C@H]([C@@H](C)CC)n3cc(CCCCN=C(N)N)nn3)CC2)n1,n,n,x,n,x,125,n,124
C#CCOCCOCCOCCNc1nc(N2CCOCC2)nc(N2CCN(C(=O)CCCCCCCCCCNC(=O)[C@H](CO)n3cc(CCCCCN)nn3)CC2)n1,n,n,x,n,n,62,n,n
C[C@H]1CN([C@@H](C)CO)C(=O)c2cc(NC(=O)Nc3ccc4c(c3)OCO4)ccc2O[C@H]1CN(C)Cc1ccc(-c2ccccc2)cc1,n,x,x,x,n,x,x,x
COc1ccc(-c2noc(CCC(=O)NCC3CCN(Cc4cccc(C)c4)CC3)n2)cc1,n,n,n,n,x,54,n,49
C#CCOCCOCCOCCNc1nc(N2CCN(C(=O)[C@H]([C@@H](C)CC)n3cc([C@@H](N)Cc4ccc(O)cc4)nn3)CC2)nc(N2CCN(C(=O)[C@H](CCCCN)n3cc([C@@H](N)C(C)CC)nn3)CC2)n1 (stereo not given in full),n,n,43,n,x,67,n,50
O=C(CN1CCOCC1)N[C@@H]1CC[C@@H](CCNC(=O)Nc2cc(F)ccc2F)O[C@H]1CO,n,x,x,x,n,x,x,x
Cc1noc(C)c1S(=O)(=O)Nc1ccc2c(c1)C(=O)N([C@@H](C)CO)C[C@@H](C)[C@H](CN(C)C(=O)C1CCCCC1)OCCCC[C@H](C)O2,n,x,x,x,n,x,x,x
CO[C@@H]1CN(C)C(=O)c2cc(NC(=O)C3CCOCC3)ccc2OC[C@H](C)N(Cc2nccs2)C[C@@H]1C,n,x,x,x,n,x,x,x
CO[C@@H]1CN(C)C(=O)c2ccc(NC(C)=O)cc2OC[C@@H](C)N(Cc2cncnc2)C[C@@H]1C,n,x,x,x,x,x,x,x
C#CCOCCOCCOCCNc1nc(N2CCN(C(=O)CCCCCCCCCCNC(=O)[C@H](CCCCN)n3cc(CCO)nn3)CC2)nc(N2CCN(C(=O)CCCCCCCCCCNC(=O)[C@@H]([C@H](C)O)n3cc(C)nn3)CC2)n1,n,n,x,n,x,121,n,122
C#CCOCCOCCOCCNc1nc(N2CCN(C(=O)CCCCCCCCCCNC(=O)[C@@H](CCC(=O)O)n3cc(CCCCCN)nn3)CC2)nc(N2CCN(C(=O)CCCCCCCCCCNC(=O)[C@@H](CCC(=O)O)n3cc(CCCCCN)nn3)CC2)n1,n,n,x,n,n,45,n,n
CCC(=O)NC(=S)NNC(=O)c1ccc(O)cc1,n,n,n,n,n,86,n,101
Cc1oc(-c2ccc(Cl)cc2)nc1CS(=O)CC(=O)NC1CCCCC1 (stereo not given),n,n,n,n,n,n,x,x
CO[C@@H]1CN(C)C(=O)c2ccc(NC(=O)C3CCOCC3)cc2OC[C@@H](C)N(C(C)=O)C[C@H]1C,n,x,x,x,n,x,x,x
C#CCOCCOCCOCCNc1nc(N2CCN(C(=O)C([C@@H](C)CC)n3cc(C(N)COC(=O)C(F)(F)F)nn3)CC2)nc(N2CCN(C(=O)[C@H](Cc3cc4ccccc4[nH]3)n3cc(C(N)CO)nn3)CC2)n1 (stereo not given in full),x,n,x,n,x,69,n,n
SMILES,RAD54 branch,MIN6 prolif,FID counter,PREPL inhibitor,RAD52 anneal inh,UBC13 inh,Casp3 UBC13 ctr,UBC13 confirm
CC(C)NC(=O)N[C@@H]1CC[C@@H](CCNS(=O)(=O)c2ccc(Cl)cc2)O[C@@H]1CO,n,x,x,x,n,x,x,x
CC(=O)Nc1sc2c(c1-c1nc3ccccc3s1)CCN(C(C)C)C2,78,n,60,n,x,60,n,n
Cc1ccc(S(=O)(=O)N[C@@H]2CC[C@@H](CCNC(=O)c3ccc4c(c3)OCO4)O[C@H]2CO)cc1,n,x,x,x,n,x,x,x
O=S(=O)(N[C@H]1CC[C@@H](CCn2cc(-c3ccccn3)nn2)O[C@H]1CO)c1cccc(F)c1,n,x,x,x,n,x,x,x
COc1ccc(-c2sc3cc4c(cc3c2C#CC2(N)CCCCC2)OCO4)cc1,n,n,x,n,n,85,n,89
COc1ccccc1NC(=O)CN1CCC(n2nnc3cc(F)ccc32)CC1,n,n,n,n,x,70,n,69
